Compound activity as filed in PubChem BioAssay.
In the library only some 9.4% were active in any assay of this set; here they are far more common.
HTT ATP protect = Huntington cell model cytoprotection by ATP luminescence | PC12 HTT-Q103 induced, cytoprotection, ATP luminescence, 40 h | Potency, µM (highest dose often 56.4 µM), most hits filed as activators | 230,000 tested, 0.14% active; note: nearly all actives have a fitted effect of over 45% in size
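Huntington model: PC12 line, ecdysone-inducible HTTQ103 exon1–GFP, tebufenozide 100 nM. Test articles in a dose series. Endpoint luminescence from cellular ATP.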
IMPase Li cell = cell-permeable IMPase inhibitors with lithium potentiation | 210,000 tested, 0.35% active | Potency, µM (doses to about 59.4 µM), most hits filed as inhibitors | CHO-M1 cells, IP1 TR-FRET (IP-One), carbachol + lithium;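 note: IP1 builds up when IMPase is blocked and the TR-FRET signal falls; nearly all actives have a fitted effect of over 50% in size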
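CHO cells stably expressing M1 receptor (2000/well, cultured 16–30 h) treated 30 min at 37C with compound plus low lithium. Cytosolic IP1 by TR-FRET (665/620 ratio and 620 channel) after 10 min lysis; AC50 by Hill fit.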
IMPase inh = cell-permeable inhibitors of inositol monophosphatase (IMPase); P97697; CHO-M1 cells, IP1 accumulation, HTRF TR-FRET ratio; inhibition (IP1 accumulation), % at 46.1 µM; 120,000 tested, under 10 active; AID 901; active = well fitted curve in the direction sought with a large enough effect in the signal ratio, not every such curve was filed as active; inconclusive = small, poorly fitted or top-dose-only effect, or a change in a side signal; inactive = no such curve, though single readings can be large or run the other way; the % refers to the signal ratio;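 note: cells stimulated with carbachol in lithium chloride buffer; higher means more IMPase inhibition seen as more IP1 and lower FRET ratio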
Target sequence (P97697 whole entry, looked up): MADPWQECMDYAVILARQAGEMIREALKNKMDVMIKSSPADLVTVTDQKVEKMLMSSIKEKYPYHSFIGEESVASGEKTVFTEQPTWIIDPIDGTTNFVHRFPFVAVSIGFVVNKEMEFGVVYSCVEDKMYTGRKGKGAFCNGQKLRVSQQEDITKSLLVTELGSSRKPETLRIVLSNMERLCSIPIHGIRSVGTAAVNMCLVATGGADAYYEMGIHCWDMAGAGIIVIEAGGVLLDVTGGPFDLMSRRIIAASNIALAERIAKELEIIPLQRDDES
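Carbachol-driven Gq signalling in CHO-M1 cells (2000/well) generates IP1. Compounds that block IMPase raise IP1 and so reduce the FRET signal from Eu-anti-IP1 and d2-IP1 after a 10 min room-temperature lysis.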
ALDH1A1 block = ALDH1A1 (human) enzyme inhibition; Potency, µM (titrated, usually from 75.3 µM), hits mostly inhibitors; Purified ALDH1A1, NADH fluorescence, propionaldehyde substrate; P00352; 220,000 tested, 7.3% active; active = well fitted inhibition curve with a large enough effect, not every such curve was filed as active; inconclusive = small, poorly fitted or top-dose-only effect, or another doubt; inactive = no such curve, though single readings can be large or run the other way
HTT aggregate = inhibitors of mutant huntingtin aggregate formation in PC12 cells | Potency, µM (top dose mostly 46.1 µM), usual class: inhibitors | AID 1688 | PC12 HttQ103-GFP aggregates, Acumen cytometry, 40 h | 220,000 tested, 1.1% active; note: nearly all actives have a fitted effect of over 60% in size
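Inducible Q103 Huntingtin exon 1–GFP PC12 line, 1500 cells/well in phenol red free DMEM with 5% equine and 5% calf serum. Tebufenozide 100 nM induced expression; compounds titrated; aggregates quantified by cytometry.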
HPGD block = inhibitors of human 15-hydroxyprostaglandin dehydrogenase (HPGD). 150,000 tested, 4.3% active. Potency, µM, actives largely listed as inhibitors. purified HPGD, NADH fluorescence kinetic, PGE2 substrate. AID 894. P15428; active = well fitted inhibition curve with a large enough effect, not every such curve was filed as active; inconclusive = small, poorly fitted or top-dose-only effect, or another doubt; inactive = no such curve, though single readings can be large or run the other way
Target sequence (P15428 whole entry, looked up): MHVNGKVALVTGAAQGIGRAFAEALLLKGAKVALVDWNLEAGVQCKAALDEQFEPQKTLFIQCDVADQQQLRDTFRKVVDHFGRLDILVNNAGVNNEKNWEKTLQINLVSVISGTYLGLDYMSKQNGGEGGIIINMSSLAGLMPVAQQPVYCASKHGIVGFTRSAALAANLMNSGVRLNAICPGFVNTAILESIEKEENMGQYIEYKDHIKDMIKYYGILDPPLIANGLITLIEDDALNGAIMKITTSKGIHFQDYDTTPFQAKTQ
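20 nM HPGD preincubated 15 min at room temperature with compound in 50 mM Tris-HCl pH 8, 0.01% Tween 20. Started with 1 mM NAD+ and 30 uM prostaglandin E2; NADH fluorescence (360/450 nm) read 5 times over 30-s intervals, last minus first.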
Each line names hits and unclear results; the compound was inactive in the other large screens. Unless noted, calls come from the whole dose curve; as a rule, active = well fitted curve in the direction sought with a large enough effect; inconclusive = small, poorly fitted or top-dose-only effect, or another doubt; inactive = no such curve, though single readings can be large; an effect the other way counts as inactive or inconclusive.

CN(C)CCN(C(=O)c1ccc(N2C(=O)CCC2=O)cc1)c1nc2cc3c(cc2s1)OCO3	ALDH1A1 block 20µM (no result: IMPase inh, HPGD block)
CC1Cc2ccccc2N1C(=O)COc1nc2ccccc2nc1N1CCOCC1 (centres undefined)	IMPase Li cell 25µM, IMPase inh inconclusive, ALDH1A1 block inconclusive
COc1ccc(Br)cc1C1CC(=O)N2CN(Cc3ccccc3)CSC2=C1C#N (centres undefined)	ALDH1A1 block 0.11µM, HPGD block 7.1µM
CCN(C(=O)COC(=O)c1nn(-c2ccccc2)c(=O)c2ccccc12)C1CCS(=O)(=O)C1 (centres undefined)	none (no result: IMPase Li cell, IMPase inh, ALDH1A1 block, HPGD block)
Nc1ncnc2c1nc(Br)n2[C@@H]1O[C@H]2COP(=O)(O)O[C@@H]2[C@H]1O	IMPase inh inconclusive (no result: IMPase Li cell, ALDH1A1 block, HTT aggregate, HPGD block)
CCN(CC)c1nc(-c2ccccc2)ncc1S(=O)(=O)c1ccc(C)cc1	ALDH1A1 block inconclusive (no result: IMPase inh, HPGD block)
COc1cccc(CN(C)C(=O)c2cccnc2SC)c1OC	none (no result: IMPase inh, HPGD block)
CN(C)c1ccc(CNC(=O)[C@@]2(C)C=C[C@@H](Cc3ccccc3)N2C)cc1	ALDH1A1 block 20µM (no result: IMPase inh, HTT aggregate)
Cc1cc(C)cc(OCc2ccc(C(=O)Nc3ccccc3F)o2)c1	none (no result: HTT ATP protect, IMPase Li cell, ALDH1A1 block, HTT aggregate, HPGD block)
COc1ccc(-c2nn(-c3ccccc3)cc2C(=O)NC(=S)NNC(=O)c2ccncc2)cc1	ALDH1A1 block inconclusive, HTT aggregate 10µM (no result: IMPase inh, HPGD block)
CNC(=O)c1[nH]cnc1C(=O)Nc1ccccn1	ALDH1A1 block inconclusive (no result: HTT ATP protect, IMPase inh, HTT aggregate, HPGD block)
Cc1cc(C)cc(NC(c2cccc(Cl)c2)c2nnc(-c3ccccc3)o2)c1 (centres undefined)	none (no result: HTT ATP protect, IMPase Li cell, ALDH1A1 block, HTT aggregate, HPGD block)
Cc1ccc(OCC(=O)NNC(=O)C(C)Sc2ncnc3sc(C)c(C)c23)cc1 (centres undefined)	IMPase Li cell inconclusive, ALDH1A1 block inconclusive, HPGD block 32µM
NC(=O)c1c(N)sc2c1CCC2	ALDH1A1 block inconclusive (no result: IMPase inh, HPGD block)
COc1cccc(Nc2ncc3nc(-c4cc(F)cc(F)c4)c(=O)n(CCC#N)c3n2)c1	none (no result: IMPase inh, HTT aggregate)
N#CC(C#N)=C(N)/C(C#N)=C/c1ccc2[nH]ccc2c1	ALDH1A1 block 13µM (no result: IMPase inh, HTT aggregate, HPGD block)
CC(=O)c1ccc(NC(=O)c2ncn(-c3ccccc3)n2)cc1	none (no result: HTT ATP protect, IMPase Li cell, ALDH1A1 block, HTT aggregate, HPGD block)
O=C(COC(=O)c1ccc(NS(=O)(=O)c2cccs2)cc1)Nc1nc2c(F)c(F)c(F)cc2s1	none (no result: IMPase inh, HPGD block)
CCN(CC)C(=O)C1CCCN(Cc2ccccc2C(F)(F)F)C1 (centres undefined)	ALDH1A1 block 3.5µM
CCCc1c(C(=O)Nc2ccc(N3CCOCC3)cc2)cnn1-c1ccccc1	ALDH1A1 block 3.2µM (no result: IMPase Li cell, IMPase inh, HPGD block)
CCCC[C@H](CC)CN=C(N)NC(N)=NCCCCCCN=C(N)NC(N)=NC[C@@H](CC)CCCC	none (no result: HTT aggregate)
COc1ccc(CCC(=O)N2CCN(S(=O)(=O)c3ccc4ccccc4c3)CC2)cc1	ALDH1A1 block 14µM, HTT aggregate inconclusive
CCOC(=O)c1c(C)oc2c1cc(NS(=O)(=O)c1ccc(C)cc1)c1ccccc12	none (no result: HTT ATP protect, IMPase Li cell, ALDH1A1 block, HTT aggregate, HPGD block)
Cc1cc(C)c[n+](-c2[nH]c(=O)sc2/C=N/NC([S-])=Nc2ccccc2)c1	ALDH1A1 block inconclusive, HPGD block 28µM
COc1ccc(-c2nc3ccccc3s2)cc1NC(=O)COc1cccc(C)c1	none (no result: HTT ATP protect, IMPase Li cell, ALDH1A1 block, HTT aggregate, HPGD block)
NC(=S)NN=C1C2CC3CC(C2)CC1C3	ALDH1A1 block 25µM (no result: IMPase inh, HPGD block)
CC1CCCCC1NC(=O)c1cn(C)c2ccc(S(=O)(=O)N3CCCC3)cc2c1=O (centres undefined)	ALDH1A1 block 13µM
CCCOc1cccc(NC(=O)c2c(-c3ccccc3)noc2C)c1	ALDH1A1 block inconclusive, HTT aggregate 6.3µM, HPGD block inconclusive
CCCCC/C=C\C/C=C\C/C=C\CCCCC(=O)NC(C)C(=O)O (centres undefined)	none (no result: IMPase inh, HTT aggregate)
Cc1ccc(-c2nc(N)sc2CC(=O)OCC(=O)NCC2CCCO2)cc1 (centres undefined)	ALDH1A1 block inconclusive, HPGD block 32µM (no result: HTT ATP protect, IMPase inh)
Cn1cccc1Cc1nnc(SCC(=O)Nc2ccc3c(c2)OCCO3)n1-c1ccc(F)cc1	ALDH1A1 block 20µM
CCOC(=O)c1c(C)[nH]c(C(=O)CSc2nc(C)cc(C)n2)c1C	ALDH1A1 block 16µM (no result: IMPase inh)
Cc1nn(-c2ccccc2)c(C)c1C(=O)OCC(=O)c1c(N)n(CC(C)C)c(=O)n(C)c1=O	HTT aggregate 5µM
Nc1c(S(N)(=O)=O)cc(S(N)(=O)=O)cc1S(N)(=O)=O	none (no result: IMPase inh, HTT aggregate)
Cc1cnc(CNc2ncnc3ccc(-c4ccccc4C)cc23)cn1	none (no result: IMPase inh, HTT aggregate, HPGD block)
COc1cc(C(=O)NC(=S)Nc2ccccc2[N+](=O)[O-])cc(OC)c1OC	ALDH1A1 block 17.8µM (no result: IMPase inh, HPGD block)
COc1ccc(-n2c3c(c(=O)[nH]c2=O)C(NC(=O)c2ccccc2Cl)(C(F)(F)F)C(=O)N3)cc1 (centres undefined)	none (no result: HTT ATP protect, IMPase Li cell, ALDH1A1 block, HTT aggregate, HPGD block)
CC(C)NC(=O)CC(=O)N/N=C/c1ccc(Br)cc1	none
